KB-V1 MDR tox: KB-V1 MDR subline cytotoxicity; KB-V1 MDR cells viability, CellTiter-Glo, 72 h; Potency, µM (top dose mostly 46.1 µM), most hits filed as cytotoxic; 400,000 compounds, 3.4% hits; AID 1347076; also: % is scaled to controls: 0 for no effect and ±100 for the full control effect; nearly all actives have a fitted effect of over 60% in size
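Cells of the MDR subline KB-V1 are plated, dosed with compound at multiple concentrations, and incubated 72 h at 37 degrees C; CellTiter-Glo is then added and luminescence read after 10 min.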
MCF10A rereplic: induces DNA re-replication in MCF 10a normal breast cells; Potency, µM (top dose mostly 46.1 µM), for the others: at the top dose activity, positive = re-replication, hits mostly activators; 350,000 compounds, 2.9% hits; AID 624296; MCF 10A DNA re-replication, Hoechst nuclear intensity, 48 h; also: % of control where 0% means no effect; nearly all actives have a fitted effect of over 50% in size
KB-3-1 tox: kills parental KB-3-1 adenocarcinoma cells. KB-3-1 viability, CellTiter-Glo ATP luminescence, 72 h. Potency, µM (highest dose often 46.1 µM), usual class: cytotoxic. 400,000 compounds, 1.4% hits; also: % is scaled to controls: 0 for no effect and ±100 for the full control effect; nearly all actives have a fitted effect of over 60% in size
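72 h, 37 °C compound treatment of KB-3-1 parental cells; CellTiter-Glo added, 10 min, luminescence read. Data corrected against DMSO-only plates and normalized before curve fitting.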
ELG1 repair inh: inhibitors of ELG1-dependent DNA repair in HEK293T cells; HEK293T ELG1-luciferase reporter, luminescence, 16 h; DNA damage induced by 5-fluorouridine; Potency, µM (titrated, usually from 46.1 µM), for the others: at the top dose activity change, negative = inhibition, actives largely listed as inhibitors; 330,000 compounds, 2.3% hits; also: % is scaled to controls: 0 for no effect and ±100 for the full control effect; nearly all actives have a fitted effect of over 55% in size
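Luminescence from the luciferase reporter, measured 30 min after ONE-Glo reagent at room temperature, was the read-out. Beforehand, 2,000 cells per well were exposed for 16 hr at 37 °C to 5-fluorouridine together with compound or vehicle.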
SW480 rerep: inducers of DNA re-replication in SW480 colon cancer cells; 340,000 compounds, 1.8% hits; Potency, µM (highest dose often 46.1 µM), without a hit: at the top dose re-replication activation, actives largely listed as activators; SW480 DNA re-replication, Hoechst DNA content imaging, 48 h; also: % of control where 0% means no effect; nearly all actives have a fitted effect of over 55% in size
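Treated cells incubate 48 hr (37 C, 5% CO2), are stained 40 min with Hoechst, and nuclear fluorescence is enumerated; a rise in nuclei with high DNA signal marks re-replication.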
Starred values were filed as active, the others as inactive; i = inactive; ? = inconclusive; · = not tested or not shown; ! = repeats disagree; [ ] = remark or other dose. Most compounds without a hit are left out; they make up all but 8.1% or so of the library. Calls follow the shape of the dose curve; as a rule, active = well fitted curve in the direction sought with a large enough effect; inconclusive = small, poorly fitted or top-dose-only effect, or another doubt; inactive = no such curve, though single readings can be large; an effect the other way counts as inactive or inconclusive. Potency is read from the fitted curve at half-maximal effect.

SMILES	KB-V1 MDR tox	MCF10A rereplic	KB-3-1 tox	ELG1 repair inh	SW480 rerep
Cc1cc(C(=O)COC(=O)c2ccc(O)cc2O)c(C)n1-c1ccccc1	16µM*	?	?	?	-5%
CC(C)(C)C1=Nn2c(nnc2-c2n[nH]c3c2CCC3)SC1	i	0%	i	7%	-3%[9.22 µM]
CCN(CC)S(=O)(=O)c1ccc(N2CCCC2)c(NC(=O)c2nn(C)c(=O)c3ccccc23)c1	i	1%	i	18µM*	1%
CC(=O)c1cccc(NC(=O)C2(C)Cc3c(-c4cccc(C(N)=O)c4)ccnc3O2)c1 (stereo not drawn)	i	·	i	·	·
COc1ccc(-c2nc(CSCC(=O)NCc3ccco3)c(C)o2)cc1	13µM*	-1%	i	18%	-7%
O=C(c1ccc(NS(=O)(=O)c2cccc([N+](=O)[O-])c2)cc1)N1CCCCCC1	i	2%	i	-2%	-6%
CC1CCC(NC(=O)CN2CCN(S(=O)(=O)c3ccc(Br)s3)CC2)CC1 (stereo not drawn)	?	·	i	·	·
COc1ccc(NC(=O)C2CCN(S(=O)(=O)c3cccc(-c4noc(C)n4)c3)CC2)cc1OC	i	·	i	·	·
Cc1ccccc1NC(=O)Cn1nnc(C(=O)NCc2ccco2)c1N	?	?	18µM*!	-24%	15µM*
COc1ccccc1Cc1nc2ccccc2nc1SCC(=O)N1CCc2ccccc21	i	·	i	·	·
COC(=O)/C=C1\SC(=NC(=O)c2ccc(OC)cc2)NC1=O	i	-2%	i	0%	-4%
CCOC(=S)SCC(=O)Nc1nc(-c2ccccc2)cs1	?	21µM*	6.5µM*	?	?
O=P(O)(O)c1cc(-c2ccccc2)oc1-c1ccccc1	i	3%	i	-8%	-5%
Nc1cc(S(=O)(=O)N2CCCCC2)ccc1N1CCCCC1	18µM*	4%	?	16%	-3%
O=C(NCCc1cccc(C(F)(F)F)c1)C1CCC(=O)N(CCc2cccc(F)c2)C1 (stereo not drawn)	i	?	i	2%	-16%
CCn1c(SCC(=O)NCc2cccs2)nnc1-c1ccco1	i	-21%	i	1%	-1%[9.22 µM]
c1ccc(-c2csc3ncnc(N4CCOCC4)c23)cc1	i	10%	i	?	-2%
O=C(COc1ccccc1/C=C1\SC(=S)NC1=O)Nc1ccc(F)cc1	i	1.5µM*	i	?	?
COc1cccc(C(=O)Nc2ccc3c(cc2=O)[C@@H](NC(C)=O)CCc2cc(OC)c(OC)c(OC)c2-3)c1	i	5.8µM*	2.9µM*	?	7.3µM*
CCOC(=O)Cn1nc(NC(=O)c2cc(OC)cc(OC)c2)cc1C	i	21µM*	i	?	-2%
O=C(NC(c1ccccc1)c1ccsc1)C1CCN(Cc2ccccc2)CC1 (stereo not drawn)	i	·	i	·	·
CSCC[C@H](NC(=O)c1cccc(S(=O)(=O)N2CCN(C)CC2)c1)c1nc2ccccc2[nH]1	?	-3%	i	-1%	?
Cc1cc(OCCCCNC(C)C)cc(C(C)C)c1	21µM*	?	i	2%	?
CCC(c1nnnn1CCOC)N(Cc1cc2cc(C)c(C)cc2[nH]c1=O)CC1CCCO1 (stereo not drawn)	i	-2%	i	-30%	-8%
COc1ccc(Oc2nc3c(c(=O)n(C)c(=O)n3C)n2Cc2ccccc2)cc1	?	1%	i	-7%	-6%
SMILES	KB-V1 MDR tox	MCF10A rereplic	KB-3-1 tox	ELG1 repair inh	SW480 rerep
Cc1ccc2c(c1)c1ncnc(N3CCN(c4ccccc4)CC3)c1n2C	?	?	i	7%	-1%
Cc1ccc(NC(=O)COc2ccc(N(C)C(=O)C(C)(C)C)cc2)cc1S(=O)(=O)N1CCCCC1	18µM*	-2%	16µM*	8.2µM*	7%
CN(C)S(=O)(=O)Oc1ccsc1C(=O)Nc1ccccc1Cl	i	?	i	-8%	1%
COc1ccc2c(C)cc(SCc3c(C)noc3C)nc2c1	i	12µM*	i	7%	?
COc1ccc(-c2cc(C(F)F)n3ncc(C(=O)NCC4CCCO4)c3n2)cc1 (stereo not drawn)	i	?	i	2.1µM*	?
CC(c1ccccc1)c1nnc(NC(=O)c2ccc3c(c2)OCO3)s1 (stereo not drawn)	15µM*	?	?	?	15µM*
Cc1cc(N2CCCCC2)nc2ccc(NC(=O)/C=C/c3ccccc3Cl)cc12	i	·	?	·	·
CCOC(=O)c1ccccc1NC(=O)c1sc2nc3n(c(=O)c2c1C)CCCC3	i	·	i	·	·
CC(=O)c1cc(-c2ccccc2)n(CC(=O)N2CCN(C3CCCC3)CC2)c1C	i	0%	i	?	-1%
N=c1c(C(=O)NC2CCCC2)cc2c(=O)n3ccccc3nc2n1CCN1CCOCC1	i	?	i	0%	2.8µM*
COc1cc(C(=O)Nc2nc(-c3ccc(Cl)cc3)c(C)s2)ccc1OCC(=O)Nc1ccc(F)cc1	?	?	13µM*	?	·
CCOC(=O)c1c(NC(=O)CSc2nnc(Cc3ccccc3)o2)sc(C(C)=O)c1C	18µM*	11%	i	?	-4%
O=C(CN1CCN(S(=O)(=O)c2ccc(F)c(Cl)c2)CC1)N1CCc2ccccc21	3.3µM*	-3%	?	1%	-5%
Cc1ccc(-c2nnc(Nc3ccc4c(c3)OCO4)c3ccccc23)cc1S(N)(=O)=O	i	-3%	i	16µM*	2%
COc1ccc(C(=O)CN2CCN(c3cc(C)nc4ccccc34)CC2)cc1	i	-1%	i	8.2µM*	-5%
COc1ccc2c(c1)C(C)=CC(C)(C)N2S(=O)(=O)c1ccc(NC(C)=O)cc1	i	?	2.1µM*	-2%	1.5µM*
CCOC(=O)c1nnc(-c2ccc(C)cc2)nc1Sc1ccc(Cl)cc1	i	-2%	i	7%	-7%
O=C(Nc1ccc(Nc2ccccc2)cc1)c1c(Cl)cccc1Cl	i	23µM*	i	·	1%
COc1cc(OC)c(-c2nc3cnccc3n2C)cc1OC	i	13%	i	?	-6%
CCOc1ccc(NC(=O)CSc2nnc(C)n2CC2CCCO2)cc1 (stereo not drawn)	i	3%	i	-3%	-5%

Screening data: PubChem, National Center for Advancing Translational Sciences (NCATS)
